# Experimental data published in PubChem BioAssay (NCATS).
# Values without a mark were called inactive. Calls of active or inactive are those of the source. The call rests on the fitted dose curve; in most records, active means well fitted curve in the direction sought with a large enough effect; inactive means no such curve, though single readings can be large or run the other way.
# Molecular target: Alpha-galactosidase A (Homo sapiens) (UniProt P06280)
# Experiment: Counterscreen for Glucocerebrosidase Inhibitors: qHTS Assay for Human alpha-Galactosidase at pH 4.5 (AID 992); further: 0% is about no effect
# Details: purified enzyme, fluorogenic substrate; series mostly up to 76.9 µM; activity change, negative = inhibition: at the top concentration
# Description: NIH Chemical Genomics Center [NCGC]
# NIH Molecular Libraries Screening Centers Network [MLSCN]
# PI Name: Zheng, Wei [NIH]
# Alpha-galactosidase is a homodimeric glycoprotein that hydrolyzes the terminal alpha-galactosyl moieties from glycolipids and glycoproteins. Deficiency of this enzyme results in Fabry Disease with progressive accumulation of globotriaosylceramide and other glycosphingolipids in vascular endothelial cells that causes renal failure, myocardial infarction and stroke, and premature death in patients. It has reported that the improper folding and trafficking of alpha-galactosidase resulted from the genetic mutations may account for a significant numbers of Fabry patients. […] We optimized this alpha-galactosidase assay in 1536-well plate format for identifying the novel small molecule inhibitors with the structures other than the sugar analogs in order to develop the new pharmacological chaperones.
# NCGC Assay Protocol Summary:
# This is a fluorogenic enzyme assay with 4-Methylumbelliferyl alpha-D-galactopyranoside as the substrate and human […] as the enzyme preparation. Upon the hydrolysis of this fluorogenic substrate, the resulting product, […]. 4-Methyllumbelliferone, can be excited at 365 nm and emits at 440 nm which can be detected by a standard fluorescence plate reader. Data were normalized to the controls for basal activity (without enzyme) and 100% activity (with enzyme). In the AC50 values were determined from concentration-response data modeled with the standard Hill equation.
# Assay buffer: 50 mM citric acid, 0.005% Tween-20, pH 4.5. (pH 4.5 is an optimal condition for this enzyme assay)
# 1536-well assay protocol for the human alpha-galactosidase:
# (1) Add 2 ul/well of enzyme (2 nM final)
# (2) Add 23 nL compounds in DMSO solution. The final titration was 0.7 nM to 77 uM.
# (3) Add 1 ul of substrate (80 uM final)
# (4) Incubate at room temperature for 20 min.
# (5) Add 2 ul stop solution (1M NaOH and 1M Glycine mixture, pH 10)
# (6) Detect the assay plate in a ViewLux plate reader (PerkinElmer) with Ex=365 nm and Em=440nm.
# Keywords: Alpha-galactosidase, Fabry Disease, pharmacological chaperone, chaperone therapy, high throughput screening, alpha-galactosidase inhibitor, MLSMR, MLSCN, NIH Roadmap, qHTS and NCGC
# Chain of Alpha-galactosidase A (Homo sapiens) (P06280 whole entry, looked up): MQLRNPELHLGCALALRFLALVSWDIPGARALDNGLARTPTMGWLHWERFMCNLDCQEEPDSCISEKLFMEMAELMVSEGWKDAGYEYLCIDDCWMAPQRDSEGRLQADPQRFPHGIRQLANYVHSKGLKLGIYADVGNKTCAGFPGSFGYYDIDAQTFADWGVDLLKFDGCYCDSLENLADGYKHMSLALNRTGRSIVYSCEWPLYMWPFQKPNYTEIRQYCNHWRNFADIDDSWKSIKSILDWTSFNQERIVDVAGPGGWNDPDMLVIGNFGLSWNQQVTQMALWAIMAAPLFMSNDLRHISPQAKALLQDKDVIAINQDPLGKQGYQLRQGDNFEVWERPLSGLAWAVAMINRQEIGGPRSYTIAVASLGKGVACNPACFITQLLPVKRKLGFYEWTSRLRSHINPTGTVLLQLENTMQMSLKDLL
Structure (SMILES),"activity change, negative = inhibition [%]",outcome
Nc1ncnc2c1ncn2[C@@H]1O[C@@H](COP(=O)(O)CP(=O)(O)OP(=O)(O)O)[C@H](O)[C@@H]1O,-0.3,
N[C@H](CCl)C(=O)O,-1.69,
CCn1cnc2c(Nc3cccc(Cl)c3)nc(N[C@@H]3CCCC[C@H]3N)nc21,-2.1,
CC(=O)c1c(O)c(C)c(O)c(Cc2c(O)c3c(c(C(=O)/C=C\c4ccccc4)c2O)OC(C)(C)C=C3)c1O,-3.18,
C[Se]C[C@@H](N)C(=O)O,-0.322,
C=CCN1CC[C@]23c4c5ccc(O)c4O[C@@H]2/C(=N/NC(=O)c2ccccc2)CC[C@@]3(O)[C@H]1C5,-5.93,
O=C(O)[C@H]1[C@H](C(=O)O)[C@H]2CC[C@@H]1O2,-1.37,
O=C(O)[C@H]1CCN1,-1.11,
C[C@@]12CC[C@H]3[C@@H](CC=C4C[C@H](OS(=O)(=O)O)CC[C@]43C)[C@H]1CCC2=O,-0.804,
C[C@]12CC[C@H](O)CC1=CC[C@@H]1[C@H]2CC[C@]2(C)C(=O)CC[C@H]12,0.256,
CCN(CC)c1ncnc2c1ncn2[C@@H]1O[C@@H](COP(=O)(O)OP(=O)(O)C(Br)(Br)P(=O)(O)O)[C@H](O)[C@@H]1O,0.789,
N[C@H](Cc1ccc(N(CCCl)CCCl)cc1)C(=O)O,-1.44,
C[C@@H](Cc1ccc(O)cc1)NC[C@@H](O)c1cc(O)cc(O)c1,-6.54,
C#CCN[C@@H](C)Cc1ccccc1,-1.96,
C[C@@H]1O[C@H]1P(=O)(O)O,-0.184,
CO[C@@H]1CC=C2CCN3CCC4=C(CC(=O)OC4)[C@]23C1,1.44,
C[C@@H]1Cc2cc3c(cc2C(c2ccc(N)cc2)=NN1)OCO3,-5.51,
NC(=O)CN1C[C@@H](O)CC1=O,1.59,
CC(C)C[C@H](NP(=O)(O)O[C@@H]1O[C@@H](C)[C@@H](O)[C@@H](O)[C@H]1O)C(=O)N[C@@H](Cc1c[nH]c2ccccc12)C(=O)O,1.52,
NC[C@H](O)c1cc(O)c(O)cc1F,-2.55,

Structure (SMILES),"activity change, negative = inhibition [%]",outcome
C[N+]1(C)C2CC(OC(=O)C(CO)c3ccccc3)CC1[C@@H]1O[C@H]21 (some centres undefined),,inactive
C[C@@]12CC[C@H]3[C@@H](CC[C@@H]4C[C@H](O)CC[C@]43C)[C@H]1CC[C@H]2O,-2.56,
N[C@H](Cn1ccc(=O)[nH]c1=O)C(=O)O,-3.41,
COc1cc(C[C@H](C)N)c(OC)cc1I,,inactive
C[C@@]12CC[C@H]3[C@@H](CCC4=C(O)C(=O)CC[C@]43C)[C@H]1CCC2=O,-0.75,
CC(C)N[C@@H](C)Cc1ccc(I)cc1,-0.607,
COc1ccc2c3c1O[C@@H]1C(=O)CC[C@@]4(O)[C@@H](C2)N(CC2CC2)CC[C@]314,-3.47,
CCNC(=O)[C@@H]1O[C@@H](n2cnc3c(N)ncnc32)[C@@H](O)[C@H]1O,0.61,
CC(=O)OCC1=C(C(=O)[O-])N2C(=O)[C@@H](NC(=O)CCC[C@@H](N)C(=O)[O-])[C@@H]2SC1.[Zn+2],-0.371,
C[C@]12CC[C@H](O)C[C@@H]1CC[C@H]1[C@H]2CC[C@]2(C)[C@H](C(=O)CO)CC[C@@H]12,6.11,
CC(=O)[C@@H]1CC[C@H]2[C@H]3CC[C@H]4C[C@@H](O)CC[C@]4(C)[C@@H]3CC[C@]12C,-1.49,
C[N+]1(C)CCc2cc3c(cc2[C@@H]1[C@@H]1OC(=O)c2c1ccc1c2OCO1)OCO3,5.09,
COc1ccc2c(c1O)-c1cccc3c1[C@H](C2)N(C)CC3,3.69,
COc1cc([C@@H](O)CN)ccc1O,3.52,
COc1ccc2c(c1)[C@]13CCCC[C@@H]1[C@H](C2)NCC3,-1.7,
CCCN1CC[C@@H]2c3cc(O)ccc3CC[C@H]21,0.0996,
Oc1ccc2c3c1O[C@@H]1c4[nH]c5c(c4C[C@@]4(O)[C@@H](C2)N(CC2CC2)CC[C@]314)C[C@]1(O)[C@@H]2Cc3ccc(O)c4c3[C@@]1(CCN2CC1CC1)[C@H]5O4,-4.78,
CN1C[C@@H](CS(=O)(=O)N(C)C)C[C@H]2c3cccc4c3c(cn4C)C[C@@H]21,-1.71,
COC(=O)[C@H](N)CCCN=C(N)N[N+](=O)[O-],0.477,
